# Test results as given in PubChem BioAssay (NCATS).
# Several values for one entry are separate records, joined by “and”; a condition that tells them apart may be missing. Equal values may be shown once. Results filed as inconclusive are left out. Activity calls are given as the source filed them. Unless noted, calls come from the whole dose curve; as a rule, active = well fitted curve in the direction sought with a large enough effect; inconclusive = small, poorly fitted or top-dose-only effect, or another doubt; inactive = no such curve, though single readings can be large; an effect the other way counts as inactive or inconclusive.
# Experiments:
# [1] = target: Cytochrome P450 2C9 (Homo sapiens) (UniProt P11712); experiment: qHTS Assay for Inhibitors and Substrates of Cytochrome P450 2C9 (AID 883); note: % is set by controls: 0 for no effect and ±100 for the full control effect; nearly all actives have a fitted effect of over 60% in size
# Summary of the method: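 Luminescent read-out of deoxyluciferin hydroxylation, normalized to 57uM sulphaphenazole (AC100). Reaction: 10nM enzyme, 100uM Luciferin-H (equal to KM), 25mM KPO4, 10 min compound preincubation, then 60 min with NADPH regeneration, both at 37C.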
# [2] = target: Cytochrome P450 2D6 (Homo sapiens) (UniProt P10635); experiment: qHTS Assay for Inhibitors and Substrates of Cytochrome P450 2D6 (AID 891); note: potency is the fitted concentration of half-maximal effect; nearly all actives have a fitted effect of over 60% in size
# Summary of the method: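 Luminescent read-out of luciferin formed by 5 nM human CYP2D6 demethylating 30 uM Luciferin-ME EGE (Km level) over 60 min at room temperature after NADPH regeneration addition. Data normalized to full inhibition by 1.43 uM quinidine.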
# [3] = qHTS Assay for Identification of Small Molecule Antagonists for Thrombopoietin (TPO) Signaling Pathway (AID 918); details: TPO-dependent cell signaling reporter, antagonist mode; note: potency is the fitted concentration of half-maximal effect; nearly all actives have a fitted effect of over 60% in size
# Summary of the method: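 Antagonist mode at EC50 TPO (26 pM) in IL-3-free medium; murine Ba/F3 cells with human TPO receptor and GPIIb-promoter luciferase, 24 hrs at 37 C before luminescent detection.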
# [4] = target: Muscarinic acetylcholine receptor M1 (Rattus norvegicus) (UniProt P08482); experiment: qHTS Assay for Antagonists of Acetylcholine Muscarinic M1 Receptor: Kinetic Measurement of Intracellular Calcium Response (AID 943); note: potency is the fitted concentration of half-maximal effect; nearly all actives have a fitted effect of over 75% in size
# Summary of the method: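 Quantitative HTS in CHO-M1 (rat receptor) cells: 10 min compound exposure ahead of 100 nM carbachol, Fluo-4 fluorescence followed 4 min, value expressed as peak-to-basal ratio.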
# [5] = qHTS for differential inhibitors of proliferation of Plasmodium falciparum line 7G8 (AID 1815);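 note: potency is the fitted concentration of half-maximal effect; parasite growth measured after three days of incubation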
# [6] = qHTS for differential inhibitors of proliferation of Plasmodium falciparum line GB4 (AID 1816); details: Potency: Plasmodium falciparum GB4 proliferation inhibition;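 note: potency is the fitted concentration of half-maximal effect; parasite growth measured after 72 h incubation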
# [7] = qHTS for differential inhibitors of proliferation of Plasmodium falciparum line 3D7 (AID 1876); note: potency is the fitted concentration of half-maximal effect
# [8] = qHTS for differential inhibitors of proliferation of Plasmodium falciparum line D10 (AID 1877);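 note: potency is the fitted concentration of half-maximal effect; parasites grown with compound for 72 h before DNA staining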
# [9] = qHTS for differential inhibitors of proliferation of Plasmodium falciparum line Dd2 (AID 1882); details: Potency: Plasmodium falciparum Dd2 proliferation inhibition; note: potency is the fitted concentration of half-maximal effect; nearly all actives have a fitted effect of over 65% in size
# Summary of the method: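 RBC culture, 0.3% parasitemia / 2.5% Hct final; cpd added by pin tool in DMSO; 72 h, 37 C, 5% CO2; lysis buffer + SYBR Green I, o/n RT dark; FI 485/535; norm. to artemisinin 0.29 uM and DMSO.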
# [10] = qHTS for differential inhibitors of proliferation of Plasmodium falciparum line W2 (AID 1883); details: Potency: Plasmodium falciparum W2 proliferation inhibition;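 note: potency is the fitted concentration of half-maximal effect; parasites grown with compound for 72 h before lysis and staining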
# [11] = qHTS for differential inhibitors of proliferation of Plasmodium falciparum line HB3 (AID 1886); details: Potency: Plasmodium falciparum HB3 proliferation inhibition;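 note: potency is the fitted concentration of half-maximal effect; parasites grown with compound for 72 h before SYBR Green readout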
# [12] = High Content Imaging Cell-Based qHTS for Inhibitors of the mTORC1 Signaling Pathway in MEF Cells (AID 2667); note: potency is the fitted concentration of half-maximal effect
# Summary of the method: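 Tsc2-/-, p53-/- MEFs stably re-expressing WT Tsc2, grown in DMEM + 10% FBS, were treated with compounds for 24 hrs at 37 degree Celsius, fixed, and stained with Alexa-488 phospho-rpS6 Ser235/236 antibody plus Hoechst; results given as % positive cells.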
# [13] = target: M-phase phosphoprotein 8 (Homo sapiens) (UniProt Q99549); experiment: qHTS Validation Assay for Inhibitors for MPP8 Chromodomain Interactions with Methylated Histone Tails (AID 488949);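 note: 50 nM MPP8 with 50 nM peptide preformed then compounds added for 30 min; AlphaScreen signal from MPP8 chromodomain bound to biotinylated H3K9me3 peptide; top concentration of the series differs between compounds; % is set by controls: 0 for no effect and ±100 for the full control effect; nearly all actives have a fitted effect of over 55% in size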
# Summary of the method: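 Chemiluminescent proximity assay: histidine-tag capture via nickel acceptor beads, biotin peptide via streptavidin donor beads. Protein and peptide each at 50 nM, pH 7.4, with 30 min incubations at room temperature for complex formation, compound exposure and bead binding.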
# [14] = target: D(1A) dopamine receptor (Homo sapiens) (UniProt P21728); experiment: HTS Assay for Allosteric Agonists of the Human D1 Dopamine Receptor: Primary Screen for Potentiators (AID 488982); note: 0% is about no effect
# Summary of the method: (§1)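 Calcium flux in an inducible, force-coupled HEK293 Trex D1 line (overnight at 30 C): agonist mode is the 180 s kinetic read after compound; potentiator mode is the following 180 s read after dopamine at EC20.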
# [15] = target: Voltage-gated inwardly rectifying potassium channel KCNH2 (Homo sapiens) (UniProt Q12809); experiment: qHTS Assay for Small Molecule Inhibitors of the Human hERG Channel Activity (AID 588834);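 note: potency is the fitted concentration of half-maximal effect; lower thallium flux fluorescence means stronger hERG block; nearly all actives have a fitted effect of over 50% in size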
# Summary of the method: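 Homogeneous FluxOR thallium flux assay using hERG-expressing U2OS cells (BacMam). Compound treatment about 10 minutes preceded stimulation; reduced fluorescence taken as channel block.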
# [16] = target: Cytochrome P450 2C19 (Homo sapiens) (UniProt P33261); experiment: qHTS Assay for Inhibitors and Substrates of Cytochrome P450 2C19 (AID 899); note: potency is the fitted concentration of half-maximal effect; nearly all actives have a fitted effect of over 60% in size
# Summary of the method: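 Luminescence readout of luciferin formed from 10uM Luciferin-H EGE (KM level) by 5 nM CYP2C19 in 50mM KPO4. 60 min NADPH-driven reaction at 37C after 10 min compound preincubation; data scaled to 57uM ketoconazole inhibition.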
# [17] = qHTS Assay for Lipid Storage Modulators (AID 1519; calls by dose curve; note: % is set by controls: 0 for no effect and ±100 for the full control effect); details: Drosophila S3 cells, BODIPY lipid droplet/cell ratio, laser cytometry; at 25.7 µM (top of the series); cells loaded with oleic acid
# Summary of the method: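 Cells seeded at 5,000 per well were treated with compounds over a concentration series and loaded with oleic acid (400 uM, as added). Lipid droplet fluorescence (488 nm excitation, 500-530 nm channel) was read by laser-scanning cytometry and normalized to 20 uM Triacsin C.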
# [18] = qHTS profiling of the MIPE4 collection as inhibitors of Plasmodium falciparum (DD2) proliferation (Rep 2) (AID 743346; call rule not given here); details: P. falciparum Dd2 in erythrocytes, SYBR Green DNA, 72 h; at 28.5 µM (top of the series) unless noted
# Summary of the method: (§2)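 Parasite DNA was quantified by SYBR Green I fluorescence (ex 485, em 535 nm) after overnight lysis in saponin/Triton buffer at room temperature. Cultures at 0.3% parasitemia and 2.5% hematocrit were first exposed to compound for 72 h at 37 C; signals were normalised to artemisinin (0.29 uM) and vehicle wells.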
# [19] = target: Alpha-galactosidase (Coffea arabica) (UniProt Q42656); experiment: Counterscreen for Glucocerebrosidase Inhibitors: qHTS Assay for Coffee Bean alpha-Galactosidase at pH 4.5 (AID 957);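 note: plate controls were enzyme alone for no effect and no enzyme for full effect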
# Summary of the method: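 Quantitative HTS of compounds (0.7 nM to 77 uM) against coffee bean alpha-galactosidase at pH 4.5, measuring 4-methylumbelliferone fluorescence released from 80 uM substrate.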
# [20] = target: RecQ-like DNA helicase BLM (Homo sapiens) (UniProt P54132); experiment: qHTS Validation Assay for Inhibitors of Bloom's syndrome helicase (BLM) (AID 2364);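 note: plate controls were DMSO vehicle for no effect and enzyme-free control for full effect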
# Summary of the method: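 Forked 20-bp duplex substrate (200 nM, TAMRA/BHQ-2) plus 2 mM ATP added after 15 min compound preincubation with 50 nM enzyme, pH 8.0, poly(dI-dC) 2.5 ug/ml. Strand separation followed by fluorescence (525/598 nm) over 2 h, normalized to enzyme-free and DMSO controls.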
# [21] = Cytometric Cell-Based qHTS for Inhibitors of the mTORC1 Signaling Pathway in MEF (Tsc2-/-, p53-/-) Cells (AID 2660);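 note: Tsc2 and p53 null MEFs carrying empty vector with compound for 24 h; percent of cells above a phospho-rpS6 to PI ratio cutoff in each well; plate controls were DMSO for no effect and rapamycin for full effect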
# Summary of the method: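 Cells are plated, treated with compound for 24 hrs at 37 degree Celsius, then fixed, blocked and immunostained for phospho-rpS6 Ser235/236. Propidium iodide counterstain follows. Per-well % positive cells is derived from the PI-normalized phospho-S6 signal.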
# [22] = Validation screen for small molecules that induce DNA re-replication in MCF 10A normal breast cells (AID 463097); note: 0% is about no effect; nearly all actives have a fitted effect of over 60% in size
# Summary of the method: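 Following 48 hr compound incubation (37 C, 5% CO2), MCF 10A cells receive Hoechst for 40 min at 37 C. Nuclei are then scanned (excitation 405 nm, emission 500-530 nm) for total fluorescence intensity.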
# [23] = target: D(1A) dopamine receptor (Homo sapiens) (UniProt P21728); experiment: HTS Assay for Allosteric Agonists of the Human D1 Dopamine Receptor: Primary Screen for Agonists (AID 488981); note: 0% is about no effect
# Summary of the method: as §1
# [24] = qHTS for Inhibitors of ATXN expression: Validation (AID 588378); note: potency is the fitted concentration of half-maximal effect; nearly all actives have a fitted effect of over 75% in size
# Summary of the method: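 After a 2 h attachment and 24 h compound incubation, HEK293-ATXN2-FFLuc wells are read for fluorescence at 405 nm excitation/525 nm emission as a viability measure, then for Bright-Glo luminescence reflecting ATXN2 expression.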
# [25] = target: Arylsulfatase A (Homo sapiens) (UniProt P15289); experiment: qHTS screen for enhancers of Arylsulfatase A (ASA1): LOPAC Validation Assay (AID 720538)
# Summary of the method: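 Cell-based enhancement test: residual ASA activity in SV40-transformed I179S patient fibroblasts is measured by pNCS turnover (0.5mM final, 14h, room temperature) following 48h compound incubation; higher fluorescence indicates activation.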
# [26] = qHTS profiling of the MIPE4 collection as inhibitors of Plasmodium falciparum (3D7) proliferation (AID 743344; call rule not given here;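 note: scaled between DMSO vehicle wells and 0.29 µM artemisinin as full inhibition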); details: P. falciparum 3D7 in erythrocytes, SYBR Green DNA fluorescence, 72 h; at 28.5 µM (top of the series) unless noted
# Summary of the method: as §2
# [27] = qHTS profiling of the MIPE4 collection as inhibitors of Plasmodium falciparum (HB3) proliferation (AID 743347; call rule not given here;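 note: plate controls were DMSO vehicle wells for no effect and artemisinin wells for full effect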); details: P. falciparum HB3 in erythrocytes, SYBR Green DNA, 72 h; at 28.5 µM (top of the series) unless noted
# Summary of the method: as §2
# [28] = Primary qHTS for Huh7 cytotoxicity: counterscreen for inhibitors of MERS-S pseudotyped particle cell entry (AID 1479147; calls by dose curve); details: outcome: dose series up to 57.1 µM unless noted
# [29] = Primary qHTS for inhibitors of MERS-S pseudo-typed particle cell entry (AID 1479149; calls by dose curve)
# [30] = NCATS anti-infectives library activity on HEK293 viability as a counter-qHTS vs the C. elegans viability qHTS (AID 1745854);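 note: HEK293 cells exposed to compounds for 24 hr before the viability read; % is set by controls: 0 for no effect and ±100 for the full control effect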
# Summary of the method: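 Compound titrations (final up to 41.7 uM) were incubated with HEK293 cells for 24 hr at 37C under 5% CO2. Viable cells were quantified with CellTiter-Glo after 10 min at ambient temperature.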
# Chain of Alpha-galactosidase (Coffea arabica) (Q42656 whole entry, looked up): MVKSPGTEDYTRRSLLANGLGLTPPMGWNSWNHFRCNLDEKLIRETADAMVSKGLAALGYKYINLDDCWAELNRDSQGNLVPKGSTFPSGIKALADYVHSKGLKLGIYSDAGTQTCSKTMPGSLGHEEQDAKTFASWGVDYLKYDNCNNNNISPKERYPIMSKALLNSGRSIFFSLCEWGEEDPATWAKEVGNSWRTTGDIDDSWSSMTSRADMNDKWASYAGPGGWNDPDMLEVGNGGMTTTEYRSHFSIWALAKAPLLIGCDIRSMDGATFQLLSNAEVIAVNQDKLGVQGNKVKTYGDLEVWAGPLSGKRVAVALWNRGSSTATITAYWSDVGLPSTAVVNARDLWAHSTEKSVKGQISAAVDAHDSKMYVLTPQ
# Chain of D(1A) dopamine receptor (Homo sapiens) (P21728 whole entry, looked up): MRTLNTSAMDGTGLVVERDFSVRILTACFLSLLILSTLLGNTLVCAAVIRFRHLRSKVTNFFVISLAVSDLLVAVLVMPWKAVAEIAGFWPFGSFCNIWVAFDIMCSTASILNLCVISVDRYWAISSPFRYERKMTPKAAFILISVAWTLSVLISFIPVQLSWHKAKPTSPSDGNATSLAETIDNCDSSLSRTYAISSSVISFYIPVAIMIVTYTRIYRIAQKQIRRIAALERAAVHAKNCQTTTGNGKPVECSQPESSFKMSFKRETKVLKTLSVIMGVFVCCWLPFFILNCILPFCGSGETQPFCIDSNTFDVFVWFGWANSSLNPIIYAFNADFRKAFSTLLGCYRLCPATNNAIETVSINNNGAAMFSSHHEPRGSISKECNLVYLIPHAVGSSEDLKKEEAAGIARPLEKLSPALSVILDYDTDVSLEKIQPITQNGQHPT
# Chain of Cytochrome P450 2D6 (Homo sapiens) (P10635 whole entry, looked up): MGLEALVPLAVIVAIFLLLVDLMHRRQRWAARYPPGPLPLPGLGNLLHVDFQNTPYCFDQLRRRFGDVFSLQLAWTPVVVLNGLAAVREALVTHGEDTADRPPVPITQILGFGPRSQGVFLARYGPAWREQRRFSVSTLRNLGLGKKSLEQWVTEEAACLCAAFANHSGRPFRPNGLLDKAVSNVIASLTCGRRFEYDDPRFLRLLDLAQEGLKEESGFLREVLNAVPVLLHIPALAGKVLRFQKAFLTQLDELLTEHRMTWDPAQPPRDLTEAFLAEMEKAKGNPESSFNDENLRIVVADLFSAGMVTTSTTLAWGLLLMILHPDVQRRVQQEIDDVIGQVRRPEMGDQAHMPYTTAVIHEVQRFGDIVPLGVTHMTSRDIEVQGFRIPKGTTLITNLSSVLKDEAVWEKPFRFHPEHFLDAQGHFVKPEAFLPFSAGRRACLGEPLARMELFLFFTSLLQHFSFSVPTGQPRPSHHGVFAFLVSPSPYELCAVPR
# Chain of Cytochrome P450 2C9 (Homo sapiens) (P11712 whole entry, looked up): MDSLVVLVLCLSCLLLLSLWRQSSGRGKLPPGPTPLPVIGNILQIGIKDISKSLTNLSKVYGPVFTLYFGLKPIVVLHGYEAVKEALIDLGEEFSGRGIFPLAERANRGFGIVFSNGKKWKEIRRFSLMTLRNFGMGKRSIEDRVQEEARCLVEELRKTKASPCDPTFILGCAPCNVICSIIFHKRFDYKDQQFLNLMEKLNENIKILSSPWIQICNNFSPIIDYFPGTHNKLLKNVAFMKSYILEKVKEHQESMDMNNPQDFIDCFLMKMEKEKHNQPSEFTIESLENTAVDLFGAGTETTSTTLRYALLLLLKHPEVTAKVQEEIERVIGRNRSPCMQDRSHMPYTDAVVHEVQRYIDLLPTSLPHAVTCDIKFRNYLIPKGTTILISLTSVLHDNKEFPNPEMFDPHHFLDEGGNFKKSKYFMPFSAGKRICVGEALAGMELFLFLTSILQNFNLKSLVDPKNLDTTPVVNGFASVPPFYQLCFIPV
# Chain of Cytochrome P450 2C19 (Homo sapiens) (P33261 whole entry, looked up): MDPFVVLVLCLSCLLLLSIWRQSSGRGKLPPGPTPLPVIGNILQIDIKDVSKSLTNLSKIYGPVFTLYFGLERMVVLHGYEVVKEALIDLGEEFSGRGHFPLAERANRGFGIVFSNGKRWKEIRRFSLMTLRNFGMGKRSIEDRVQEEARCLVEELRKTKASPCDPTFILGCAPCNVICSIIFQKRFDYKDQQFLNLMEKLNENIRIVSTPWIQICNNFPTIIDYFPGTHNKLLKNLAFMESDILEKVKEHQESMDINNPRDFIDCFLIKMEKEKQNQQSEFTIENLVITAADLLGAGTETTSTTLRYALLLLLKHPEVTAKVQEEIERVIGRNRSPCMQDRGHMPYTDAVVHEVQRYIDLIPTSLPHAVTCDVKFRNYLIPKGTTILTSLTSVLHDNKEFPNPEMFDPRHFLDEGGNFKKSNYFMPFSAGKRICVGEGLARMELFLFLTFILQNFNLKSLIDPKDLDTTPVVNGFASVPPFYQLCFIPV
# Chain of Arylsulfatase A (Homo sapiens) (P15289 whole entry, looked up): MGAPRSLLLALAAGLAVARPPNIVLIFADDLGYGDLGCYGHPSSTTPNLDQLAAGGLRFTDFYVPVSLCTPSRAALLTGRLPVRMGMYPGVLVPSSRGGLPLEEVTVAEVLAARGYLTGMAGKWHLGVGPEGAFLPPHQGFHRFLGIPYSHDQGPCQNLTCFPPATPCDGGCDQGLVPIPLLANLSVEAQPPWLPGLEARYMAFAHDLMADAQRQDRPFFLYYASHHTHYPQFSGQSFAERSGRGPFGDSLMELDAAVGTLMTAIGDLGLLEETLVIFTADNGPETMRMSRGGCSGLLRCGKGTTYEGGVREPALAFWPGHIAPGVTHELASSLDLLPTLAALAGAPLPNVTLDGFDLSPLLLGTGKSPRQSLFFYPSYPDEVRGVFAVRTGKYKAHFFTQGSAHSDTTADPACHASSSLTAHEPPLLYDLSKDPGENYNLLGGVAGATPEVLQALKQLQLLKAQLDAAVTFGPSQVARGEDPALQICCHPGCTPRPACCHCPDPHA
# Chain of Muscarinic acetylcholine receptor M1 (Rattus norvegicus) (P08482 whole entry, looked up): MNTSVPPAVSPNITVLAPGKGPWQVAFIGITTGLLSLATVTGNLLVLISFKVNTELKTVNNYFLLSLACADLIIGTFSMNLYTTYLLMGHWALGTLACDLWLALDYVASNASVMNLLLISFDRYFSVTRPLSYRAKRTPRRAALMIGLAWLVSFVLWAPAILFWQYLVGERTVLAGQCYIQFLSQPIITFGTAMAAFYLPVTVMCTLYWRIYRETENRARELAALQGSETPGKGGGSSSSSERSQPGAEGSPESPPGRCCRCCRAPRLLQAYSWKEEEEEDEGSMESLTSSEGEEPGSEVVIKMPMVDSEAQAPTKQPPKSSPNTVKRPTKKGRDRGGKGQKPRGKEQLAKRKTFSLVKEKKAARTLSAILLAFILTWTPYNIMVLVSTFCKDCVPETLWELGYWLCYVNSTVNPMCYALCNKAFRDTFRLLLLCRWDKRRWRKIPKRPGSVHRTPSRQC
# Chain of Voltage-gated inwardly rectifying potassium channel KCNH2 (Homo sapiens) (Q12809 whole entry, looked up): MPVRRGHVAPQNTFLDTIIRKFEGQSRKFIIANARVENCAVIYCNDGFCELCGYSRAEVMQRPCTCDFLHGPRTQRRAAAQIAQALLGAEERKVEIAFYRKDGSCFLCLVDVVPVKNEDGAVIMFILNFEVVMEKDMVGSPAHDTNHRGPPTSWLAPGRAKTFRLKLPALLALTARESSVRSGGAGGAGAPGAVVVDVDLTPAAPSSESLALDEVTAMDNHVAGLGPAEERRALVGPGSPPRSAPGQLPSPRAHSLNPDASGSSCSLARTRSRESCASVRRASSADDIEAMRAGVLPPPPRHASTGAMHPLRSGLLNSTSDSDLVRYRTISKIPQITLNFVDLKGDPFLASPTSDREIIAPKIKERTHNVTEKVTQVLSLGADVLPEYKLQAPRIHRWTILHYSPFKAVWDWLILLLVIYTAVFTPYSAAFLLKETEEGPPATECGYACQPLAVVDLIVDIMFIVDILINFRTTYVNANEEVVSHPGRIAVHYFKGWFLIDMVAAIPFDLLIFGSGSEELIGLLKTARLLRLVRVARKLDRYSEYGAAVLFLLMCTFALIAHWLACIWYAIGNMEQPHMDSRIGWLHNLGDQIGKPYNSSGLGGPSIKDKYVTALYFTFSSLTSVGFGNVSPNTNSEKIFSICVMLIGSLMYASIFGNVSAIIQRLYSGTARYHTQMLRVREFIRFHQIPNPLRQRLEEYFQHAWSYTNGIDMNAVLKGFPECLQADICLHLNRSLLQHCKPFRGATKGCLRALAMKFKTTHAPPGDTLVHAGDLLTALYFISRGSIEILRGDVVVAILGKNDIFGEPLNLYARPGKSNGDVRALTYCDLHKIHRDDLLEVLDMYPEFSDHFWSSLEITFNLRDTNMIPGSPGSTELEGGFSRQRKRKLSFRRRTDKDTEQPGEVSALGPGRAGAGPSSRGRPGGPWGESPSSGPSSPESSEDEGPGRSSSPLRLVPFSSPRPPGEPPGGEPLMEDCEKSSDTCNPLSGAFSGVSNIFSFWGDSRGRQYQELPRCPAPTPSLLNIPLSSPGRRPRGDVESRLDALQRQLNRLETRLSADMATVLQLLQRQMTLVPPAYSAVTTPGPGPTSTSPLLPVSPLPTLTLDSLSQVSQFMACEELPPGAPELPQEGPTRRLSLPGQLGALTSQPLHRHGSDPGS
structure (smiles),measurement,setting,value
OC1(c2ccc(Cl)cc2)CCN(Cc2c[nH]c3ccccc23)CC1,Potency,[1],inactive
same,Potency,[2],0.316 µM (active)
same,Potency,[3],10 µM (active)
same,Potency,[4],11.2 µM (active)
same,Potency,[5],7.08 µM (active)
same,Potency,[6],8.91 µM (active)
same,Potency,[7],5.01 µM (active)
same,Potency,[8],10 µM (active)
same,Potency,[9],11.2 µM (active)
same,Potency,[10],3.98 µM (active)
same,Potency,[11],10 µM (active)
same,Potency,[12],2.33 µM (active)
same,Potency,[13],inactive
same,Potency,[14],inactive
same,Potency,[15],0.794 µM (active)
O=C1C[C@@H](c2ccc(O)cc2)Oc2cc(O)cc(O)c21,Potency,[16],7.94 µM (active)
same,"activity change, negative = inhibition",[17],0.577% (inactive)
same,"parasite growth, % of control (lower = inhibition)",[18],56.8%
CNCC[C@H](Oc1ccc(C(F)(F)F)cc1)c1ccccc1,Potency,[3],12.6 µM (active) and 10 µM (active)
same,outcome,[19],inactive
same,"activity change, negative = inhibition",[17],-1.04% (inactive)
same,Potency,[8],12.6 µM (active)
same,Potency,[10],4.47 µM (active)
same,Potency,[20],inactive
same,outcome,[21],inactive
same,Potency,[22],inactive
same,outcome,[23],inactive
same,Potency,[24],14.1 µM (active)
same,Potency,[25],inactive
O=S(=O)(c1cccc2c(Cl)cccc12)N1CCCNCC1,outcome,[19],inactive
C[N+](C)([O-])CCNc1ccc(NCC[N+](C)(C)[O-])c2c1C(=O)c1c(O)ccc(O)c1C2=O,"parasite growth, % of DMSO control",[26],49%
same,"parasite growth, % of control (lower = inhibition)",[18],41.1%
same,"growth, % of control",[27],60.6%
CN(C/C=C/c1ccccc1)Cc1cccc2ccccc12,outcome,[28],inactive
COc1ccc(CCN(C)CCCC(C#N)(c2ccc(OC)c(OC)c2)C(C)C)cc1OC (configuration not stated),outcome,[28],inactive
Cc1c(-c2ccc(O)cc2)n(Cc2ccc(OCCN3CCCCCC3)cc2)c2ccc(O)cc12,Potency,[29],10 µM (active)
COC1=C[C@]23CCCN2CCc2cc4c(cc2[C@@H]3[C@@H]1O)OCO4,Potency,[30],inactive
